Screening data as filed in PubChem.
Giardia FBPA inh: inhibitors of Giardia lamblia fructose-1,6-bisphosphate aldolase; Potency, µM (series often up to 59.6 µM), inactives show top-dose activity, negative = inhibition, usual class: inhibitors; A8B2U2; 0.71% of 290,000 active; AID 2451; purified Giardia FBPA; note: potency is the fitted concentration of half-maximal effect; % is set by controls: 0 for no effect and ±100 for the full control effect; nearly all actives have a fitted effect of over 55% in size
Target sequence (A8B2U2 whole entry, looked up): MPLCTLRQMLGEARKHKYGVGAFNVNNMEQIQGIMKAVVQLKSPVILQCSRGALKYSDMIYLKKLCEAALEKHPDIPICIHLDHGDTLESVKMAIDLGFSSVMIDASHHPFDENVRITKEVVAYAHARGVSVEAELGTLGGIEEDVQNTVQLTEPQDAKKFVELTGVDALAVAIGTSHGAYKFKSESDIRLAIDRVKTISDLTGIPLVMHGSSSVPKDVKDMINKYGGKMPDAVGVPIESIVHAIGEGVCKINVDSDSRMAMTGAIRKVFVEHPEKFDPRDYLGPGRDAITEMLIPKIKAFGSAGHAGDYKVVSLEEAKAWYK
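Giardia FBPA (40 nM reagent) was preincubated 10 min at RT with compound (up to 57.5 uM final), then substrate plus GAPDH/TPI/NAD/arsenate coupling system with diaphorase/resazurin was added; resorufin fluorescence (525/598 nm) was read after 20 min.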
CHX counter: affects cycloheximide protein synthesis inhibition readout, counter-screen; 12% of 300,000 active; cell reporter, cycloheximide protein synthesis inhibition counterscreen; max response, %; in the data active = max response mostly above about 13%, no sharp cut-off; inactive = mostly below about 14%; note: read at 38.3 µM for the half of the compounds with a filed dose; 0% is about no effect
Pf growth 48h: P. falciparum growth inhibition at 48 hours (one generation); Potency, µM (titrated, usually from 28.7 µM), without a hit: at the highest dose activity change, negative = inhibition, usual class: inhibitors; 5.9% of 310,000 active; P. falciparum luciferase growth in erythrocytes, 48 h; note: potency is the fitted concentration of half-maximal effect; % is set by controls: 0 for no effect and ±100 for the full control effect
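Luminescence readout; reporter = integrated firefly luciferase in P. falciparum. RBC culture at 2% hematocrit, 0.1% parasitemia final, 37 C/5% CO2; decreased signal taken as growth inhibition.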
Pf growth 96h: P. falciparum growth inhibition at 96 hours. Potency, µM (titrated, usually from 28.7 µM), without a hit: at the top dose activity change, negative = inhibition, hits mostly inhibitors. 6.9% of 320,000 active. P. falciparum luciferase reporter growth, 96 h; note: potency is the fitted concentration of half-maximal effect; % is set by controls: 0 for no effect and ±100 for the full control effect
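Erythrocytes infected with luciferase-expressing P. falciparum were dispensed at 2% hematocrit and 0.05% parasitemia (final), then incubated with compounds 96 hours at 37 C in 5% CO2. Luminescence after detection reagent addition reported growth.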
NS1 function inh: influenza NS1 inhibition; 0.4% of 270,000 active; Potency, µM (titrated, usually from 46.1 µM), without a hit: at the top dose activity, positive = more growth; calls by dose curve; note: potency is the fitted concentration of half-maximal effect; actives are rising curves; nearly all actives have a fitted effect of over 50% in size
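A cell-based growth assay was used: compounds that relieve NS1-induced slow growth of budding yeast raise OD600. Assay medium was yeast nitrogen base with ammonium sulphate and -URA supplement, pH 6.0, with 2% galactose.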
Shiga inhibitor: Shiga toxin inhibition | Vero cells, Shiga toxin protein synthesis inhibition reporter | inhibition, % at 38.7 µM | 9.2% of 290,000 active | AID 2315; in the data active = inhibition mostly above about 28%, no sharp cut-off; inactive = mostly below about 43%; note: 0% is about no effect
* marks the source's active call; other numbers are inactive results; ? = inconclusive; / = no result given; [ ] = dose if it differs, or a comment. Most compounds without a hit are left out; they make up all but 21% or so of the library. Unless noted, calls come from the whole dose curve; as a rule, active = well fitted curve in the direction sought with a large enough effect; inconclusive = small, poorly fitted or top-dose-only effect, or another doubt; inactive = no such curve, though single readings can be large; an effect the other way counts as inactive or inconclusive.

SMILES | Giardia FBPA inh | CHX counter | Pf growth 48h | Pf growth 96h | NS1 function inh | Shiga inhibitor
COc1ccc(/C=N/Nc2nncn2N)cc1Br | ? | 22* | ? | ? | -90% | /
CCC(NC(=O)CCl)c1ccc(C)cc1 (stereo unspecified) | -1% | 6 | 5.9µM* | 1.3µM* | 1% | 25
CCN1C(=O)[C@H]2[C@@H](c3ccc(-c4cccc(Cl)c4)cc3)N[C@@](Cc3ccccc3)(C(=O)OC)[C@H]2C1=O | / | / | 4.7µM* | 4.7µM* | / | /
O=C(NCc1ccc(F)cc1)C1(S(=O)(=O)c2ccc(Cl)cc2)CC1 | -12% | -2 | 25% | -16% | 10% | 4
Cn1cccc1C(=O)N1CCC2(CCN(C(=O)Nc3cccc(C#N)c3)CC2)CC1 | 4% | / | / | / | / | /
O=C(Nc1cccc2ccccc12)c1ccc(OC(=S)N2CCOCC2)cc1 | -10% | 55* | 146% | 56% | -5% | 103*
O=C(CNS(=O)(=O)c1cccs1)N1CCc2ccccc2C1 | 2% | 48* | 64% | 0% | -5% | 55*
CCOC(=O)c1c(/N=C/C2=C(O)CC(C)(C)CC2=O)sc(C)c1C | 6% | -3 | 7% | 1% | -2% | 22
COc1ccc(C(=O)COC(=O)COc2cc(C)cc(C)c2)cc1 | / | -2 | 23% | 5% | 5% | -7
CCCn1c(-c2ccc(F)cc2)nc2c(N3CCN(Cc4nc(OC)cc(OC)n4)CC3)nc(C)nc21 | -10% | / | / | / | / | /
Cc1cnc(NC(=O)CSc2ccc(Cl)cc2)s1 | -3% | -3 | -15% | 31% | -9% | 2
CCc1ccc(NC(=O)c2ccc(NC3=NC4CS(=O)(=O)CC4S3)cc2)cc1 (stereo unspecified) | / | -2 | -4% | ? | -11% | 12
O=C(Cc1cccs1)Nc1ccc(F)cc1F | 4% | -4 | 8% | -18% | 1% | 19
CC(C)=CCc1c(O)ccc(C(=O)Cc2ccccc2)c1O | -6% | 2 | ? | ? | -167% | -8
Oc1ccc(C2=NNC(=NCc3ccc4c(c3)OCO4)SC2)c(O)c1 | 23% | 32* | 13% | ? | 16% | 14
Cc1cc(-c2nnc(-c3cccc(Cl)c3)o2)no1 | 3% | 37* | 112% | 222% | 0% | 93*
CCn1c(=O)c2sccc2n2c(CCCC(=O)NC3CCN(Cc4ccccc4)CC3)nnc12 | / | -6 | 11% | 13µM* | 6% | -5
CCOC(=O)c1c(N)sc(C(=O)N2CCCCCC2)c1C | 1% | -6 | -26% | 22% | -9% | -18
CCCCC(=O)Nc1ccc(Br)cn1 | -3% | 22* | / | 67% | -4% | 61
CCCC(c1nnnn1C1CCCC1)N1CCN(c2ccccc2F)CC1 (stereo unspecified) | -12% | -3 | ? | ? | -48% | -3
COc1ccc(CN=Cc2c(O)[nH]c3ccccc23)cc1 | -6% | 27* | 31% | 1% | / | 25*
COC(=O)c1c(NC(=O)CC2SC(N)=NC2=O)sc2c1CCC(C)C2 (stereo unspecified) | 3% | -1 | 5% | 3.7µM* | 17% | -11
CC1CC(C)CN(CCCNC(=O)c2nn(C)c3c2CS(=O)(=O)c2ccccc2-3)C1 (stereo unspecified) | -9% | -4 | 8% | 113% | -16% | 12
CCc1cc(=O)oc2cc(C)cc(OCC(=O)N3CCC(C(=O)O)CC3)c12 | 10% | -4 | 1% | -1% | 24% | -1
CCN(CC(=O)Nc1ccc2c(c1)OCCO2)C(=O)c1ccc(S(=O)(=O)N(C)C)cc1 | / | / | -7% | 44% | / | /
SMILES | Giardia FBPA inh | CHX counter | Pf growth 48h | Pf growth 96h | NS1 function inh | Shiga inhibitor
CC(C)(C)NC(=O)CN(Cc1ccco1)C(=O)CCC(=O)Nc1nccs1 | 8% | 0 | -9% | ? | 2% | -3
O=C(Nc1ccc2c(c1)OCCO2)C1CCN(S(=O)(=O)c2cccs2)CC1 | -6% | 24* | / | 5% | -7% | 23
CCOC(=O)C1CCN(c2cc3c(cc2NC(=O)c2ccc(F)cc2)n(C)c(=O)n3C)CC1 | / | -4 | 12µM* | -25% | 9% | -1
CCOC(=O)c1sc(=NC(=O)c2ccc(F)cc2)n(C)c1C | / | 29* | 226% | 113% | 3% | 77*
CN(C)CCCOc1c2ccccc2n(Cc2ccccc2)[n+]1[O-] | -6% | -3 | / | / | / | -12
Cc1ccc(C(OCC(O)CN2CCCCC2CO)c2ccccc2)cc1 (stereo unspecified) | -26% | -2 | ? | 1.7µM* | 3% | -7
CC(=O)c1ccc(N2CCN(C(=O)CN(C)S(=O)(=O)c3cnc[nH]3)CC2)cc1 | 5% | 39* | 9% | 32% | / | 42
O=C(COC(=O)c1ccco1)Nc1ccc2c(c1)OCO2 | -4% | 25* | 14% | 21% | 3% | 53*
Cc1cc(C(c2ccc(C)o2)c2ccc(C)o2)c(O)c([N+](=O)[O-])c1 | -18% | -3 | / | -12% | ? | 14
CN(C)c1nc(NC2CCC(NC(=O)c3ccc(F)c(F)c3)CC2)nc2ccccc12 (stereo unspecified) | -5% | -1 | / | / | / | -2
CCOC(=O)C(C)n1cnc2c(nnn2Cc2ccc(Cl)cc2)c1=O (stereo unspecified) | 0% | -2 | / | 8.3µM* | -11% | -20
CCCNC(=O)CSc1nnc(C)s1 | 3% | 3 | / | 1% | 3% | -5
CC(=O)c1cccc(NC(=O)CSc2nnnn2C2CCCC2)c1 | 4% | -1 | 14% | 2% | -1% | 15
CCN1CCN(c2ccc(S(=O)(=O)N3CCCCC3)cc2NC(=O)Cc2ccc(Cl)c(Cl)c2)CC1 | / | / | 10µM* | 10µM* | / | /
c1ccc(Cn2ncc3c(NCc4ccco4)ncnc32)cc1 | 4% | -2 | ? | 0% | -6% | 2
Cc1cc(C)nc(N/N=C/c2cn[nH]c2-c2ccccc2)n1 | -18% | 2 | 4% | 23% | 0% | -3
COc1ccccc1N1CCN(C2CC(=O)N(c3cccc(Cl)c3)C2=O)CC1 (stereo unspecified) | -18% | -3 | 30% | ? | -30% | /
O=C(O)c1ccc2c(c1)C(=O)N(c1ccc(Nc3ccccc3)cc1)C2=O | 1% | -4 | -18% | -21% | 11% | -6
O=C(CN1CCN(S(=O)(=O)c2cccc(Cl)c2)CC1)NCC1(N2CCOCC2)CCCCC1 | / | / | 10µM* | ? | / | /
C/C(=N\NC(=O)c1cc2ccccc2cc1O)c1cccs1 | -9% | 37* | 57% | 13% | 18% | 80*
O=C1C=C(c2cccc(CO)c2)C[C@@H](c2ccc(F)cc2)C1 | / | / | 2.3µM* | 2.1µM* | / | /
